From PubChem BioAssay (Tox21) come the findings set out here.

“And” between values parts separate entries of the source, which are not always exact repeats. Equal values may be shown once. Results filed as inconclusive are left out. A call without a number means that no potency is given here. The source holds several records for some structures; these can differ, active in one and inactive in another. The source made the active and inactive calls. Calls come from the whole dose curve; as a rule, active = well fitted inhibition curve with a large enough effect in the signal ratio in the repeat runs; inconclusive = weak or mixed curves, or effect the other way; inactive = flat fitted curve, though single readings scatter; the % refers to the signal ratio.
Potency is the fitted concentration of half-maximal effect.

The test in a line: qHTS assay for small molecule disruptors of the mitochondrial membrane potential (AID 720635). Particulars: HepG2 mitochondrial membrane potential, Mito-MPS dye ratio; series mostly up to 83.2 µM. From the text:
U.S. Tox21 Program National Center for Advancing Translational Sciences [NCATS] NIH Chemical Genomics Center [NCGC] U.S. Environmental Protection Agency [EPA] National Institutes of Environmental Health Sciences [NIEHS] National Toxicology Program [NTP] U.S. Food and Drug Administration [FDA] Tox21 Assay Overview: Mitochondrial membrane potential (MMP), one of the parameters for mitochondrial function, is generated by mitochondrial electron transport chain that creates an electrochemical gradient by a series of redox reactions. This gradient drives the synthesis of ATP, a crucial molecule for various cellular processes. Measuring MMP in living cells is commonly used to assess the effect of chemicals on mitochondrial function. […] The dye accumulates in the mitochondria of healthy cells as aggregates, with red fluorescence. The mitochondrial potential collapses and the dye can no longer accumulate in the mitochondria and remains in the cytoplasm in monomers, with green fluorescence.
Tox21 Assay Protocol Summary: 2,000 HepG2 cells in 5 uL/well were dispensed into black, clear-bottom 1536-well plates using a Multidrop Combi (Thermo Scientific) dispenser. The assay plates were incubated overnight at 37C to allow cells to attach to the wells, followed by the transfer of 23 nL compound or DMSO vehicle by a pin tool (Kalypsys). The plates were incubated for 1 hr at 37C and 5% CO2, followed by the addition of 5 uL of 2X Mito-MPS dye (BD Biosciences) into each well using Flying Reagent Dispenser (Aurora Discovery) and then following 30 min incubation at 37C. Fluorescence intensity (490nm excitation and 535nm emission for monomers; and 540nm excitation and 590nm emissions for aggregates) was measured using an Envision plate reader.
(In general: qHTS replaces the single test concentration by a dilution series.)
As to `CCCn1cc[n+](C)c1`, the Potency result was “inactive”. The result for `Cc1cc(-c2ccc(N)c(C)c2)ccc1N` reads “inactive”. Consider `Nc1ccc(Cl)cc1`, for which the Potency entry was “inactive”. The result for `CCn1cc[n+](C)c1C` reads “inactive”; that for `CCNc1nc(Cl)nc(NCC)n1`, “inactive”; that for `Cc1cc(Cl)ccc1N`, “inactive”. The result for `O=c1nc(O)n(Cl)c(=O)n1Cl` reads “inactive”; that for `COc1ccc(N)cc1`, “inactive”. In the case of `CCOP(=S)(OCC)Oc1ccc2c(C)c(Cl)c(=O)oc2c1` it was 19.5 µM (active) and 61.1 µM (active).

Turning to `CCCCCCCCCCCCOS(=O)(=O)O`, the Potency result is “inactive”. Turning to `CCC[N+]1(C)CCCC1`, the Potency result was “inactive”. In the case of `O=C(O)CCl` it was “inactive”. The result for `Cc1cc(Cl)ccc1OCC(=O)O` reads “inactive”; that for `CCCC[n+]1ccccc1`, “inactive”. For `CC[N+]1(C)CCCC1`, the Potency result was “inactive”. Consider `CCCCn1cc[n+](C)c1`, for which the Potency entry was “inactive”. The result for `CCC[N+]1(C)CCCCC1` reads “inactive”; that for `C1CCC(NC2CCCCC2)CC1`, “inactive”. In the case of `COCC(=O)N(c1c(C)cccc1C)C(C)C(=O)OC` (stereo not given) it was “inactive”; in that of `O=C(O)c1nc(Cl)ccc1Cl`, “inactive”; in that of `Nc1ccccc1`, “inactive”. The result for `CCCCCCCCCCCCCCCCn1cc[n+](C)c1` reads 17.6 µM (active) and inactive and 17.4 µM (active). In the case of `Oc1ccccc1-c1ccccc1`, the Potency was 21.7 µM (active) [middle of 4 runs]. On to `CCCCCC[n+]1ccccc1`, for which the Potency was 61.7 µM (active) and inactive.

Consider `CCCC[N+]1(C)CCCC1`, for which the Potency entry is “inactive”. The result for `O=S(=O)(O)O` reads “inactive”; that for `O=P1(N(CCCl)CCCl)NCCCO1` (stereo not given), “inactive”; that for `Nc1ccc(-c2ccc(N)c(Cl)c2)cc1Cl`, 5.48 µM (active) and 16.1 µM (active) and 8.63 µM (active). The result for `CC[n+]1ccccc1` reads “inactive”; that for `CNC`, “inactive”; that for `CCCCCCCCCCCC(=O)O`, “inactive”.

For `CCCC[n+]1ccccc1C`, the Potency result is “inactive”. The result for `O=C(O)COc1ccc(Cl)cc1Cl` reads “inactive”; that for `CCCC[n+]1cccc(C)c1`, “inactive”. The result for `COc1ccccc1N` reads “inactive”; that for `CCCCn1cc[n+](C)c1C`, “inactive”.

Regarding `O=C(O)C(Cl)Cl`, the Potency entry was “inactive”. The result for `O=C(O)CC(O)(CC(=O)O)C(=O)O` reads “inactive”; that for `CC[N+](CC)(CC)CC`, “inactive”; that for `C[C@]12CCC(=O)C=C1CC[C@@H]1[C@@H]2CC[C@]2(C)C(=O)CC[C@@H]12`, “inactive”.
